# Measured values: the supplement of paper PMC8728848
# The full list was thinned out, with the strongest signals kept by preference.
# Legend:
# Assay in all cases: glycan array binding signal (z-score within array); higher = stronger binding
# Details in all cases: glycan notation: IUPAC condensed, linker removed
# [1] = target: Glc(a1-3)Glc(a1-3)Man(a1-2)Man(a1-2)Man(a1-3)[Man(a1-3)[Man(a1-6)]Man(a1-6)]Man(b1-4)GlcNAc
# In short: (§1)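 Negative Z-scores can be read as non-binding. The Z-score is calculated within each array and then averaged across arrays of one protein sequence at different concentrations or buffers and across linkers. Arrays, 3228 in all, were curated from the Consortium for Functional Glycomics database and kept only where the protein sequence was available.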
# [2] = target: Glc(a1-4)Glc(a1-4)Glc(a1-4)Glc(a1-4)Glc
# In short: as §1
# [3] = target: Glc(a1-4)Glc(a1-4)Glc(a1-4)Glc(a1-4)Glc(a1-4)Glc(a1-4)Glc
# In short: as §1
# [4] = target: Glc(b1-3)Glc(b1-3)Glc(b1-3)Glc
# In short: as §1
# Glc(b1-4)Glc(b1-4)Glc = target: Glc(b1-4)Glc(b1-4)Glc
# In short: as §1
# [5] = target: Gal(b1-3)[GlcNAc(b1-6)]GalNAc
# In short: as §1
# [6] = target: Gal(b1-4)GlcNAc(b1-3)Gal(b1-4)GlcNAc(b1-3)Gal(b1-4)GlcNAc
# In short: as §1
# Gal3S(b1-4)Glc = target: Gal3S(b1-4)Glc
# In short: as §1
# Gal6S(b1-4)Glc = target: Gal6S(b1-4)Glc
# In short: as §1
# Glc(a1-4)Glc = target: Glc(a1-4)Glc
# In short: as §1
# Glc(b1-6)Glc = target: Glc(b1-6)Glc
# In short: as §1
# [7] = target: GlcNAc(b1-2)Gal(b1-3)GalNAc
# In short: as §1
# Man(a1-2)Man(a1-3)Man = target: Man(a1-2)Man(a1-3)Man
# In short: as §1
# [8] = target: Man(a1-2)Man(a1-3)[Man(a1-2)Man(a1-6)]Man
# In short: as §1
# [9] = target: Neu5Ac(a2-3)Gal(b1-3)[Neu5Ac(a2-3)Gal(b1-4)]GlcNAc
# In short: as §1
# [10] = target: Neu5Ac(a2-3)[GalNAc(b1-4)]Gal(b1-4)GlcNAc
# In short: as §1
# [11] = target: Neu5Ac(a2-3)[Neu5Ac(a2-6)]GalNAc
# In short: as §1
# [12] = target: Glc(a1-2)Glc(a1-2)Glc(a1-2)Glc(a1-2)Glc
# In short: as §1
# [13] = target: Glc(b1-2)Glc(b1-2)Glc(b1-2)Glc(b1-2)Glc(b1-2)Glc
# In short: as §1
# [14] = target: Glc(a1-6)Glc(a1-6)Glc(a1-6)Glc(a1-6)Glc(a1-6)Glc(a1-6)Glc(a1-6)Glc
# In short: as §1
# [15] = target: Glc(b1-2)Glc(b1-2)Glc(b1-2)Glc(b1-2)Glc(b1-2)Glc(b1-2)Glc(b1-2)Glc
# In short: as §1
# [16] = target: Glc(b1-2)Glc(b1-2)Glc(b1-2)Glc(b1-2)Glc(b1-2)Glc(b1-2)Glc(b1-2)Glc(b1-2)Glc(b1-2)Glc(b1-2)Glc
# In short: as §1
# [17] = target: Glc(b1-2)Glc(b1-2)Glc(b1-2)Glc(b1-2)Glc(b1-2)Glc(b1-2)Glc(b1-2)Glc(b1-2)Glc(b1-2)Glc(b1-2)Glc(b1-2)Glc(b1-2)Glc
# In short: as §1
# [18] = target: Glc(b1-3)Glc(b1-3)Glc(b1-3)Glc(b1-3)Glc(b1-3)Glc(b1-3)Glc(b1-3)Glc(b1-3)Glc(b1-3)Glc(b1-3)Glc
# In short: as §1
# [19] = target: Glc(b1-3)Glc(b1-3)Glc(b1-3)Glc(b1-3)Glc(b1-3)Glc(b1-3)Glc(b1-3)Glc(b1-3)Glc(b1-3)Glc(b1-3)Glc(b1-3)Glc
# In short: as §1
# [20] = target: Glc(b1-3)Glc(b1-3)Glc(b1-3)Glc(b1-3)Glc(b1-3)Glc(b1-3)Glc(b1-3)Glc(b1-3)Glc(b1-3)Glc(b1-3)Glc(b1-3)Glc(b1-3)Glc
# In short: as §1
# [21] = target: Glc(b1-3)Glc(b1-3)Glc(b1-3)[Glc(b1-6)]Glc(b1-3)Glc(b1-3)Glc(b1-3)Glc(b1-3)[Glc(b1-6)]Glc(b1-3)Glc
# In short: as §1
# Glc(b1-3)Glc(b1-4)Glc = target: Glc(b1-3)Glc(b1-4)Glc
# In short: as §1
# [22] = target: Glc(b1-6)Glc(b1-6)Glc(b1-6)Glc(b1-6)Glc(b1-6)Glc(b1-6)Glc(b1-6)Glc(b1-6)Glc(b1-6)Glc(b1-6)Glc
# In short: as §1
# [23] = target: Man(b1-4)Man(b1-4)Man(b1-4)Man
# In short: as §1
binder,measurement,setting,value
"Malectin (Homo sapiens), Q14165 (protein) MLGAWAVEGTAVALLRLLLLLLPPAIRGPGLGVAGVAGAAGAGLPESVIWAVNAGGEAHVDVHGIHFRKDPLEGRVGRASDYGMKLPILRSNPEDQILYQTERYNEETFGYEVPIKEEGDYVLVLKFAEVYFAQSQQKVFDVRLNGHVVVKDLDIFDRVGHSTAHDEIIPMSIRKGKLSVQGEVSTFTGKLYIEFVKGYYDNPKVCALYIMAGTVDDVPKLQPHPGLEKKEEEEEEEEYDEGSNLKKQTNKNRVQSGPRTPNPYASDNSSLMFPILVAFGVFIPTLFCLCRL",glycan array binding signal (z-score),[1],5.02
same,glycan array binding signal (z-score),[2],-0.172
same,glycan array binding signal (z-score),[3],-0.012
same,glycan array binding signal (z-score),[4],-0.337
same,glycan array binding signal (z-score),Glc(b1-4)Glc(b1-4)Glc,-0.412
"Hip/Pap (Homo sapiens), Q06141 (protein) MLPPMALPSVSWMLLSCLMLLSQVQGEEPQRELPSARIRCPKGSKAYGSHCYALFLSPKSWTDADLACQKRPSGNLVSVLSGAEGSFVSSLVKSIGNSYSYVWIGLHDPTQGTEPNGEGWEWSSSDVMNYFAWERNPSTISSPGHCASLSRSTAFLRWKDYNCNVRLPYVCKFTD",glycan array binding signal (z-score),[5],-0.159
same,glycan array binding signal (z-score),[6],-0.173
same,glycan array binding signal (z-score),Gal3S(b1-4)Glc,0.278
same,glycan array binding signal (z-score),Gal6S(b1-4)Glc,-0.162
same,glycan array binding signal (z-score),Glc(a1-4)Glc,0.806
same,glycan array binding signal (z-score),Glc(b1-6)Glc,0.091
same,glycan array binding signal (z-score),[7],-0.099
same,glycan array binding signal (z-score),Man(a1-2)Man(a1-3)Man,-0.027
same,glycan array binding signal (z-score),[8],0.58
same,glycan array binding signal (z-score),[9],0.71
same,glycan array binding signal (z-score),[10],-0.173
same,glycan array binding signal (z-score),[11],-0.168
"DC-SIGN (Homo sapiens), Q9NNX6 (protein) QVSKVPSSISQEQSRQDAIYQNLTQLKAAVGELSEKSKLQEIYQELTQLKAAVGELPEKSKLQEIYQELTRLKAAVGELPEKSKLQEIYQELTWLKAAVGELPEKSKMQEIYQELTRLKAAVGELPEKSKQQEIYQELTRLKAAVGELPEKSKQQEIYQELTRLKAAVGELPEKSKQQEIYQELTQLKAAVERLCHPCPWEWTFFQGNCYFMSNSQRNWHDSITACKEVGAQLVVIKSAEEQNFLQLQSSRSNRFTWMGLSDLNQEGTWQWVDGSPLLPSFKQYWNRGEPNNVGEEDCAEFSGNGWNDDKCNLAKFWICKKSAASCSRDEEQFLSPAPATPNPPPA",glycan array binding signal (z-score),[12],-0.838
same,glycan array binding signal (z-score),[13],2.48
"Dectin-1 (Mus musculus), Q6QLQ4 (protein) EYGHNSGRNPEEKDNFLSRNKENHKPTESSLDEKVAPSKASQTTGGFSQPCLPNWIMHGKSCYLFSFSGNSWYGSKRHCSQLGAHLLKIDNSKEFEFIESQTSSHRINAFWIGLSRNQSEGPWFWEDGSAFFPNSFQVRNTAPQESLLHNCVWIHGSEVYNQICNTSSYSICEKEL",glycan array binding signal (z-score),[14],-0.161
same,glycan array binding signal (z-score),[15],-0.206
same,glycan array binding signal (z-score),[16],-0.206
same,glycan array binding signal (z-score),[17],-0.182
same,glycan array binding signal (z-score),[18],0.83
same,glycan array binding signal (z-score),[19],5.77
same,glycan array binding signal (z-score),[20],6.71
same,glycan array binding signal (z-score),[21],-0.182
same,glycan array binding signal (z-score),Glc(b1-3)Glc(b1-4)Glc,-0.182
same,glycan array binding signal (z-score),[22],-0.13
same,glycan array binding signal (z-score),[23],-0.038
